# Source: PubChem BioAssay (NCI)
# This is part of a sample that, as a whole, favours compounds with a hit. Of some 83,000 tested, about 20% had one in any assay.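 Method: cells in 96-well plates; compound added at one concentration; 48 h incubation; percent growth measured; values under 10 scored active.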 Activity calls are given as the source filed them.
# System: RPMI-8226 leukemia
# Assay: NCI-60 one-dose screen, 48 h (100 = growth as untreated, 0 = no growth, -100 = all killed)
# Settings: 10 µM unless noted
row,Structure (SMILES),growth
1,OC(c1ccc(F)c(C(F)(F)F)c1)c1cnccc1NC1CCCCC1 (stereo unspecified),16.9% (inactive)
2,CC(=O)CCC(=O)OCc1cc(=O)c(O)co1,107% (inactive)
3,O=S(=O)(Nc1ccc(-n2cnc3cc(-c4ccc(O)cc4)ccc32)cc1)c1ccccc1,69.1% (inactive)
4,O=C1Nc2cc(-c3ccc(NC(=O)c4ccccc4)cc3)ccc2/C1=C/c1ccc[nH]1,101% (inactive)
5,CCCOC(=O)N[C@H]1CCc2cc(OC)c(OC)c(OC)c2-c2ccc(SC)c(=O)cc21,5.39% (active)
6,COc1ccc(C(=O)Nc2cccc(C3CCc4c(cc(OC)c(OC)c4OC)O3)c2)cc1 (stereo unspecified),23.9% (inactive)
7,COc1cc(/C=N/O)nc(-c2ccccn2)c1,18.7% (inactive)
8,NC(=NCCCOc1ccc(F)cc1)Nc1ccc(I)cc1,64.8% (inactive)
9,Cn1c(-c2c(N)n(CCCN3CCOCC3)c3nc(C#N)c(C#N)nc23)nc2ccccc21,5.09% (active)
10,CCOC(=O)c1ccc2c(c1)ncn2-c1ccc(NC(=O)Nc2cccc(C)c2)cc1,45.5% (inactive)
11,COc1ccc2[nH]c(=O)c(CN3CCN(c4nccc(-c5ccc(Cl)cc5)n4)CC3)cc2c1,73.6% (inactive)
12,O=C(/C(=C\c1ccc([N+](=O)[O-])cc1)S(=O)Cc1ccc(Cl)cc1)c1ccc(Cl)cc1 (stereo unspecified),1.3% (active)
13,CCN(CC)CC[n+]1cc2cc(OC)c(OC)cc2c2ccc3cc4c(cc3c21)OCO4,-32.7% (active)
14,N#CC(C#N)=Cc1cc2ccccc2nc1Oc1ccc(C(F)(F)F)cc1,3.66% (active)
15,COc1cc(/C=C\C(=O)O)ccc1OCc1ccccc1,90.2% (inactive)
16,c1ccc(-c2cn3c(ccc4ccccc43)n2)cc1,62.5% (inactive)
17,O=C(Nc1ccc(Cl)cc1)c1cc(NCc2cc(O)ccc2O)ccc1O,4.92% (active)
18,N/C(=N\C(N)=N\c1nc2ccccc2s1)c1cnccn1,13.3% (inactive)
19,CCOC(=O)[C@@H](C)C[C@H](Cc1ccccc1)NC(=O)c1csc([C@@H](C[C@H](C(C)C)N(C)C(=O)[C@@H](NC(=O)[C@H]2C[C@H](O[Si](C)(C)C(C)(C)C)CCN2C)C(C)C)OC(C)=O)n1,-32.7% [9.25 µM] (active)

row,Structure (SMILES),growth
1,CC(C)N1C(=O)/C(=C2\SC(=S)N(C(C)C)C2=O)SC1=S,92.9% (inactive)
2,C#CCNC(=O)c1cccc2c1cc(C)n2-c1nc2c(c(NCc3ccccc3)n1)CCCC2,0.445% (active)
3,COc1cc2nc(-c3ccc(Cl)cc3)cc(OCCCN3CCCCC3)c2cc1OC,21% (inactive)
4,O=C(N/N=C/c1ccc(Oc2ccccc2)cc1)c1cnn2c1NC(c1ccccc1)C2 (stereo unspecified),75.7% (inactive)
5,O=[N+]([O-])CC(c1ccccc1)c1c[nH]c2ccccc12 (stereo unspecified),50.7% (inactive)
6,COc1ccc(CNCCN2C(=O)c3ccc4c5c(ccc(c35)C2=O)C(=O)N(CCNCc2ccc(OC)c(OC)c2OC)C4=O)c(OC)c1OC,-25% (active)
7,Cn1c(N2NC(=O)C(N=Nc3ccc(S(N)(=O)=O)cc3)C2=O)nc(-c2ccco2)c(C#N)c1=O (stereo unspecified),3.99% (active)
8,CCCOC(=O)N[C@H]1CCc2c(Cl)c(OC)c(OC)c(OC)c2-c2ccc(SC)c(=O)cc21,-2.97% (active)
9,C/C=C(\C)C(=O)NC1=CC[C@@]2(C)C(=CCC3C2CC[C@@]2(C)C3CC[C@@H]2C(C)N(C)C)C1=O (stereo partly specified),3.85% (active)
10,COc1ccccc1/C(C)=N/NC(=O)CSc1nc2ccccc2c(=O)n1Cc1ccc(S(N)(=O)=O)cc1,99.5% (inactive)
11,COc1ccc(OC)c(-c2cc(-c3ccc(Cl)cc3)c3c(N)c(C(=O)c4ccc(Cl)cc4)sc3n2)c1,94.2% (inactive)
12,N#C/C(=C\c1ccc(Cl)cc1)n1nnc2cc(F)c(F)cc21,-34.1% (active)
13,COc1cccc(C(=O)NNc2nc(Cl)nc(N3CCN(C(c4ccccc4)c4ccccc4)CC3)n2)c1,88% (inactive)
14,C=C1C(=O)O[C@H]2[C@H]1CC/C(CNC(=O)/C=C/c1ccccc1)=C\CC[C@@]1(C)O[C@@H]21,-10.5% (active)
15,CCN(CC)CCOc1ccc(NC(=O)C(C(C)C)N2C(=O)/C(=C/c3ccc(Br)cc3)SC2=S)cc1 (stereo unspecified),19.5% (inactive)
16,N#Cc1cccc(-c2ccc3c(c2)NC(=O)/C3=C\c2ccc[nH]2)c1,54.1% (inactive)
17,CCCCCCCCOc1ccc(/C=N/Nc2cc(C)nc3ccc(Br)cc23)cc1,36.6% (inactive)
18,O=C(N/N=C/c1cc2ccccc2n2nnnc12)Nc1ccccc1,101% (inactive)
19,COc1cc2c(c(O)c1Br)C(=O)c1c(O)cc(C[C@H](C)O)cc1[C@H]2[C@H]1c2cc(C[C@H](C)O)cc(O)c2C(=O)c2c1cc(OC)c(Br)c2O,9.04% (active)

# System: OVCAR-8 ovarian
# Assay: as above
# Settings: 10 µM unless noted
row,Structure (SMILES),growth
1,OC(c1ccc(F)c(C(F)(F)F)c1)c1cnccc1NC1CCCCC1 (stereo unspecified),81.8% (inactive)
2,CC(=O)CCC(=O)OCc1cc(=O)c(O)co1,108% (inactive)
3,O=S(=O)(Nc1ccc(-n2cnc3cc(-c4ccc(O)cc4)ccc32)cc1)c1ccccc1,84.4% (inactive)
4,O=C1Nc2cc(-c3ccc(NC(=O)c4ccccc4)cc3)ccc2/C1=C/c1ccc[nH]1,101% (inactive)
5,CCCOC(=O)N[C@H]1CCc2cc(OC)c(OC)c(OC)c2-c2ccc(SC)c(=O)cc21,23.6% (inactive)
6,COc1ccc(C(=O)Nc2cccc(C3CCc4c(cc(OC)c(OC)c4OC)O3)c2)cc1 (stereo unspecified),55.6% (inactive)
7,COc1cc(/C=N/O)nc(-c2ccccn2)c1,17.6% (inactive)
8,NC(=NCCCOc1ccc(F)cc1)Nc1ccc(I)cc1,89.3% (inactive)
9,Cn1c(-c2c(N)n(CCCN3CCOCC3)c3nc(C#N)c(C#N)nc23)nc2ccccc21,48.1% (inactive)
10,CCOC(=O)c1ccc2c(c1)ncn2-c1ccc(NC(=O)Nc2cccc(C)c2)cc1,83.8% (inactive)
11,COc1ccc2[nH]c(=O)c(CN3CCN(c4nccc(-c5ccc(Cl)cc5)n4)CC3)cc2c1,66% (inactive)
12,O=C(/C(=C\c1ccc([N+](=O)[O-])cc1)S(=O)Cc1ccc(Cl)cc1)c1ccc(Cl)cc1 (stereo unspecified),73.6% (inactive)
13,CCN(CC)CC[n+]1cc2cc(OC)c(OC)cc2c2ccc3cc4c(cc3c21)OCO4,-82.8% (active)
14,N#CC(C#N)=Cc1cc2ccccc2nc1Oc1ccc(C(F)(F)F)cc1,92.5% (inactive)
15,COc1cc(/C=C\C(=O)O)ccc1OCc1ccccc1,93.7% (inactive)
16,c1ccc(-c2cn3c(ccc4ccccc43)n2)cc1,71.4% (inactive)
17,O=C(Nc1ccc(Cl)cc1)c1cc(NCc2cc(O)ccc2O)ccc1O,70.4% (inactive)
18,N/C(=N\C(N)=N\c1nc2ccccc2s1)c1cnccn1,28.1% (inactive)
19,CCOC(=O)[C@@H](C)C[C@H](Cc1ccccc1)NC(=O)c1csc([C@@H](C[C@H](C(C)C)N(C)C(=O)[C@@H](NC(=O)[C@H]2C[C@H](O[Si](C)(C)C(C)(C)C)CCN2C)C(C)C)OC(C)=O)n1,-2.84% [9.25 µM] (active)

row,Structure (SMILES),growth
1,CC(C)N1C(=O)/C(=C2\SC(=S)N(C(C)C)C2=O)SC1=S,96.5% (inactive)
2,C#CCNC(=O)c1cccc2c1cc(C)n2-c1nc2c(c(NCc3ccccc3)n1)CCCC2,12.8% (inactive)
3,COc1cc2nc(-c3ccc(Cl)cc3)cc(OCCCN3CCCCC3)c2cc1OC,49.8% (inactive)
4,O=C(N/N=C/c1ccc(Oc2ccccc2)cc1)c1cnn2c1NC(c1ccccc1)C2 (stereo unspecified),52.1% (inactive)
5,O=[N+]([O-])CC(c1ccccc1)c1c[nH]c2ccccc12 (stereo unspecified),52.7% (inactive)
6,COc1ccc(CNCCN2C(=O)c3ccc4c5c(ccc(c35)C2=O)C(=O)N(CCNCc2ccc(OC)c(OC)c2OC)C4=O)c(OC)c1OC,-9.78% (active)
7,Cn1c(N2NC(=O)C(N=Nc3ccc(S(N)(=O)=O)cc3)C2=O)nc(-c2ccco2)c(C#N)c1=O (stereo unspecified),90.2% (inactive)
8,CCCOC(=O)N[C@H]1CCc2c(Cl)c(OC)c(OC)c(OC)c2-c2ccc(SC)c(=O)cc21,21.6% (inactive)
9,C/C=C(\C)C(=O)NC1=CC[C@@]2(C)C(=CCC3C2CC[C@@]2(C)C3CC[C@@H]2C(C)N(C)C)C1=O (stereo partly specified),65.9% (inactive)
10,COc1ccccc1/C(C)=N/NC(=O)CSc1nc2ccccc2c(=O)n1Cc1ccc(S(N)(=O)=O)cc1,98.7% (inactive)
11,COc1ccc(OC)c(-c2cc(-c3ccc(Cl)cc3)c3c(N)c(C(=O)c4ccc(Cl)cc4)sc3n2)c1,104% (inactive)
12,N#C/C(=C\c1ccc(Cl)cc1)n1nnc2cc(F)c(F)cc21,13.3% (inactive)
13,COc1cccc(C(=O)NNc2nc(Cl)nc(N3CCN(C(c4ccccc4)c4ccccc4)CC3)n2)c1,71.1% (inactive)
14,C=C1C(=O)O[C@H]2[C@H]1CC/C(CNC(=O)/C=C/c1ccccc1)=C\CC[C@@]1(C)O[C@@H]21,5.85% (active)
15,CCN(CC)CCOc1ccc(NC(=O)C(C(C)C)N2C(=O)/C(=C/c3ccc(Br)cc3)SC2=S)cc1 (stereo unspecified),25.6% (inactive)
16,N#Cc1cccc(-c2ccc3c(c2)NC(=O)/C3=C\c2ccc[nH]2)c1,85.9% (inactive)
17,CCCCCCCCOc1ccc(/C=N/Nc2cc(C)nc3ccc(Br)cc23)cc1,46.4% (inactive)
18,O=C(N/N=C/c1cc2ccccc2n2nnnc12)Nc1ccccc1,103% (inactive)
19,COc1cc2c(c(O)c1Br)C(=O)c1c(O)cc(C[C@H](C)O)cc1[C@H]2[C@H]1c2cc(C[C@H](C)O)cc(O)c2C(=O)c2c1cc(OC)c(Br)c2O,10.4% (inactive)
